# Test results as given in ChEMBL document CHEMBL3988442, “University of Dundee, Small-Polar-MMV Screening Library” (2021).
# Where “and” joins values, the source holds several entries; their conditions need not be identical. Equal values may be shown once. For some assays here: Potency and affinity values are given separately.
# Key:
# Design in all cases: scale not given: direction of the effect not stated beside the values
# [1] = target: Protein translocase subunit SecA (Escherichia coli (strain K12)) (UniProt P10408); assay: Assay to Identify E. coli SecA ATPase Inhibitors; assay type: functional; conditions: 30 µM
# Chain of Protein translocase subunit SecA (Escherichia coli (strain K12)) (P10408 whole entry): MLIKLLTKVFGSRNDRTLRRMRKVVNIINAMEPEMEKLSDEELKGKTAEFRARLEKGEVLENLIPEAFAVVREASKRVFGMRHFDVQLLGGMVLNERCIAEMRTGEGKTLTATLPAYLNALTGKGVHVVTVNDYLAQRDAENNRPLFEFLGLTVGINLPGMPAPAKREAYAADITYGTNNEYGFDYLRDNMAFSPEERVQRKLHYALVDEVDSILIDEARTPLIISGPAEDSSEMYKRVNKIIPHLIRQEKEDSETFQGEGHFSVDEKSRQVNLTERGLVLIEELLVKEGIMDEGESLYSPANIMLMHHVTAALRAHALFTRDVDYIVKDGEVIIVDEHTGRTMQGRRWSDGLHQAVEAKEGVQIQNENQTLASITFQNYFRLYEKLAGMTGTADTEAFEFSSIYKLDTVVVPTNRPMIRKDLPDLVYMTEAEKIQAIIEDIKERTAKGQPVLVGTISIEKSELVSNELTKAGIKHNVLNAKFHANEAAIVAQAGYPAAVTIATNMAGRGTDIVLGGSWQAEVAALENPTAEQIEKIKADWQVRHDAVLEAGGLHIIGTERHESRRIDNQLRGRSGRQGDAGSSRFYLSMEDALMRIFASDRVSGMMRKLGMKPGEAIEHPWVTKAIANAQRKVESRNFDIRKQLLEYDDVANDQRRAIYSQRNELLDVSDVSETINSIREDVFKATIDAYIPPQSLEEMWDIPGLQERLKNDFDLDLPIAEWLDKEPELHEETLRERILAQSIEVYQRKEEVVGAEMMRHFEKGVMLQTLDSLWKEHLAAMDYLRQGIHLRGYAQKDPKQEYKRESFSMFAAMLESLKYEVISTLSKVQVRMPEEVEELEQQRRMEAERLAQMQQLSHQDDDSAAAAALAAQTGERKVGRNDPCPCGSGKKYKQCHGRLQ
# [2] = target: T1, Ubiquitin-activating enzyme e1, putative (Leishmania donovani (strain BPK282A1)) (UniProt E9BSI1); assay: Leishmania donovani Ubiquitin Activating Enzyme (LdE1); assay type: functional; conditions: 30 µM
# T1 sequence (whole entry): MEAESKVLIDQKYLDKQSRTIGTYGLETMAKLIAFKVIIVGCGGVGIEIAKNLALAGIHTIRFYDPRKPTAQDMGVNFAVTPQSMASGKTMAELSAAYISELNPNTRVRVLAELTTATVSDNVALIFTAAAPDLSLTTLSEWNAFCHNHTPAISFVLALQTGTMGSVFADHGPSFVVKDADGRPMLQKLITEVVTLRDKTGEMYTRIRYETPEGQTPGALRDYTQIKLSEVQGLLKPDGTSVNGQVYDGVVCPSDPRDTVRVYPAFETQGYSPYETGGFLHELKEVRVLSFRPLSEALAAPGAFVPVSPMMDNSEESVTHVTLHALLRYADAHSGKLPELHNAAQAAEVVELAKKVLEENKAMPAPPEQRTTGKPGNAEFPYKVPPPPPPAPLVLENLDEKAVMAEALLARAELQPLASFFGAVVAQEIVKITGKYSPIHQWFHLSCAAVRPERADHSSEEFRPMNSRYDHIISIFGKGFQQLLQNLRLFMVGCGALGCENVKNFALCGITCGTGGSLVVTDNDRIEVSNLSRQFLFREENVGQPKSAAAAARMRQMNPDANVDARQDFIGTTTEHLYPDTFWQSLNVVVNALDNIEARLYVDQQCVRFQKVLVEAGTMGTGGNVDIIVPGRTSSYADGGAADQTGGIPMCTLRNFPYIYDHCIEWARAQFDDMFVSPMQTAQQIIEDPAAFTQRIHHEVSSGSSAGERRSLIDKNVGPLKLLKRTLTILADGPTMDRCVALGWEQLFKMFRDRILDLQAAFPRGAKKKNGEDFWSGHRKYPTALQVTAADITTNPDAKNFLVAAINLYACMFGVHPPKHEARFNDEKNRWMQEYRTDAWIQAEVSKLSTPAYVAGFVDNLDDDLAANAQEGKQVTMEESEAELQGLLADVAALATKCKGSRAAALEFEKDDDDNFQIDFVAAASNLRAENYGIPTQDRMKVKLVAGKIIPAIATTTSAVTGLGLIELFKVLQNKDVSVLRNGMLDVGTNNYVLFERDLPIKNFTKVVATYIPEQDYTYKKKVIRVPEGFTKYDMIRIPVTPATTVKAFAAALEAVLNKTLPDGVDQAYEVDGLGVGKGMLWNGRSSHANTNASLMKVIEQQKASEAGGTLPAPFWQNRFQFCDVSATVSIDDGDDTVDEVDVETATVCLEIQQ
# [3] = target: Sialic acid-binding Ig-like lectin 9 (Homo sapiens) (UniProt Q9Y336); assay: Hs-Siglec9 ALPHAscreen SOP 20170721; conditions: 10 µM
# Chain of Sialic acid-binding Ig-like lectin 9 (Homo sapiens) (Q9Y336 whole entry): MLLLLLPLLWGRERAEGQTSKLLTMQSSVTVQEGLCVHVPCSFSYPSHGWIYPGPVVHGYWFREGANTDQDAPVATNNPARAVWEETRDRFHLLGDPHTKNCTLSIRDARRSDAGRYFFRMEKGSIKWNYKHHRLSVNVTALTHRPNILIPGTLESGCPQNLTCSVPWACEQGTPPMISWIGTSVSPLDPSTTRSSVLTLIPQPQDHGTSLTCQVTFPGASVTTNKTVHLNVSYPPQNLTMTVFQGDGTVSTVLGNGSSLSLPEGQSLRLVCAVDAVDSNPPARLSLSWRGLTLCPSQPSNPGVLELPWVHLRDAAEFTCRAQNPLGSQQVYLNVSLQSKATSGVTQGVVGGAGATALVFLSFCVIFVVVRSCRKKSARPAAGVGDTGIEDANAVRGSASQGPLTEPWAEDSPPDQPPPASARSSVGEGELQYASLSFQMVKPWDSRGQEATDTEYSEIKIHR
# Trypanosoma cruzi = assay: Trypanosoma cruzi phosphomannomutase and mannose-1-phosphate guanylyltransferase assay; assay type: functional; conditions: 10 µM
# [4] = target: T2, Arginase-2, mitochondrial (Homo sapiens) (UniProt P78540); assay: in vitro enzyme assay to detect the production of urea directly proportional to the activity of Arginase II; assay type: functional; conditions: 33.3 µM; further: in the data most compounds retested in dose-response had high values
# T2 sequence (whole entry): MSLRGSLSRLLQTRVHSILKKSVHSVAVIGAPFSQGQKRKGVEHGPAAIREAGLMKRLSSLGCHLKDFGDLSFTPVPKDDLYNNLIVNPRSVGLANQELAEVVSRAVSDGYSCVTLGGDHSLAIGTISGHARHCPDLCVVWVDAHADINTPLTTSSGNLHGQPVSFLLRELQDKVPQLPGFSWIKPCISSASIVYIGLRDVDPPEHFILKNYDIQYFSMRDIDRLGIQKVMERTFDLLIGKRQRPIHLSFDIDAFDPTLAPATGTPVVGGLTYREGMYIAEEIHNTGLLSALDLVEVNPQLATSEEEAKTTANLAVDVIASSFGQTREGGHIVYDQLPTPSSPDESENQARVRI
# [5] = target: T3, Proteasome subunit beta (Trypanosoma cruzi) (UniProt O96673); assay: Trypanosoma cruzi proteasome chymotrypsin-like activity (TcProtChymo) assay.; further: in the data most compounds retested in dose-response had high values; assay type: functional; conditions: 9.37 µM
# T3 sequence (whole entry): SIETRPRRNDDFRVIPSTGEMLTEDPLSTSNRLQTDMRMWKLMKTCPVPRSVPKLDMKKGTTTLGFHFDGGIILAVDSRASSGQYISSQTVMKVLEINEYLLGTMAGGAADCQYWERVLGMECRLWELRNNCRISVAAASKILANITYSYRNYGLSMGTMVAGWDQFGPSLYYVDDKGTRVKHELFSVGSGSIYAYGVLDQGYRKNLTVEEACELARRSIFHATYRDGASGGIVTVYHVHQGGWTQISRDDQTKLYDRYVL
# Homo sapiens = species: Homo sapiens; assay: To identify inhibition of the IFN signalling (Jak-Stat) pathway via expression of an eGFP reporter gene under the control of an IFN-stimulated response element (ISRE) containing MxA promoter.; assay type: functional; conditions: 30 µM
# [6] = target: T4, Tyrosyl-tRNA synthetase, putative (Trypanosoma cruzi (strain CL Brener)) (UniProt Q4DSP6); assay: Trypanosoma cruzi tyrosyl tRNA synthetase (TcYRS) _High Tyrosine SOP; assay type: functional; conditions: 30 µM; further: in the data most compounds retested in dose-response had high values
# T4 sequence (whole entry): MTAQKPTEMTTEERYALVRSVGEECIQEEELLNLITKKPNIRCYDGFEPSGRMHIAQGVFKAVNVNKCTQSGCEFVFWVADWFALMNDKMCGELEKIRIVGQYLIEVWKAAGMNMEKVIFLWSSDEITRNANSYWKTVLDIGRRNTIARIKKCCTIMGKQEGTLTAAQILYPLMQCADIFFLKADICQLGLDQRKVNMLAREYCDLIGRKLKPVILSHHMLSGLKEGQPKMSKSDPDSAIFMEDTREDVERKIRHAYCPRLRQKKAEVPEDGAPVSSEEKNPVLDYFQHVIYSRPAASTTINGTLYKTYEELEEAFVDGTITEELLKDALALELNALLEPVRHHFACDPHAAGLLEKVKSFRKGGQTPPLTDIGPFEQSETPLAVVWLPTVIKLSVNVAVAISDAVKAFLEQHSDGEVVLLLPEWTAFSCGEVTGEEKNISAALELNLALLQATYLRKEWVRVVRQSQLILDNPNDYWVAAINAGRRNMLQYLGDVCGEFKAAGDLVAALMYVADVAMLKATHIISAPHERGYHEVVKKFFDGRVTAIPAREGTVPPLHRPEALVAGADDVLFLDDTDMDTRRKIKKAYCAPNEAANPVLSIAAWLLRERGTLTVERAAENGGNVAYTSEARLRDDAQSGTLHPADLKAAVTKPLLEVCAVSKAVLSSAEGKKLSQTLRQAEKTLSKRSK
# [7] = target: T4, Tyrosyl-tRNA synthetase, putative (Trypanosoma cruzi (strain CL Brener)); assay: Trypanosoma cruzi tyrosyl tRNA synthetase (TcYRS) SOP; assay type: functional; conditions: 30 µM
# [8] = target: Chromo domain-containing protein 1 (Saccharomyces cerevisiae (strain ATCC 204508 / S288c) (Baker's yeast)) (UniProt P32657); assay: ScCHD-1 Enzyme Inhibition Assay; assay type: functional; conditions: 30 µM; further: in the data most compounds retested in dose-response had high values
# Chain of Chromo domain-containing protein 1 (Saccharomyces cerevisiae (strain ATCC 204508 / S288c) (Baker's yeast)) (P32657 whole entry, the tested form may be a part): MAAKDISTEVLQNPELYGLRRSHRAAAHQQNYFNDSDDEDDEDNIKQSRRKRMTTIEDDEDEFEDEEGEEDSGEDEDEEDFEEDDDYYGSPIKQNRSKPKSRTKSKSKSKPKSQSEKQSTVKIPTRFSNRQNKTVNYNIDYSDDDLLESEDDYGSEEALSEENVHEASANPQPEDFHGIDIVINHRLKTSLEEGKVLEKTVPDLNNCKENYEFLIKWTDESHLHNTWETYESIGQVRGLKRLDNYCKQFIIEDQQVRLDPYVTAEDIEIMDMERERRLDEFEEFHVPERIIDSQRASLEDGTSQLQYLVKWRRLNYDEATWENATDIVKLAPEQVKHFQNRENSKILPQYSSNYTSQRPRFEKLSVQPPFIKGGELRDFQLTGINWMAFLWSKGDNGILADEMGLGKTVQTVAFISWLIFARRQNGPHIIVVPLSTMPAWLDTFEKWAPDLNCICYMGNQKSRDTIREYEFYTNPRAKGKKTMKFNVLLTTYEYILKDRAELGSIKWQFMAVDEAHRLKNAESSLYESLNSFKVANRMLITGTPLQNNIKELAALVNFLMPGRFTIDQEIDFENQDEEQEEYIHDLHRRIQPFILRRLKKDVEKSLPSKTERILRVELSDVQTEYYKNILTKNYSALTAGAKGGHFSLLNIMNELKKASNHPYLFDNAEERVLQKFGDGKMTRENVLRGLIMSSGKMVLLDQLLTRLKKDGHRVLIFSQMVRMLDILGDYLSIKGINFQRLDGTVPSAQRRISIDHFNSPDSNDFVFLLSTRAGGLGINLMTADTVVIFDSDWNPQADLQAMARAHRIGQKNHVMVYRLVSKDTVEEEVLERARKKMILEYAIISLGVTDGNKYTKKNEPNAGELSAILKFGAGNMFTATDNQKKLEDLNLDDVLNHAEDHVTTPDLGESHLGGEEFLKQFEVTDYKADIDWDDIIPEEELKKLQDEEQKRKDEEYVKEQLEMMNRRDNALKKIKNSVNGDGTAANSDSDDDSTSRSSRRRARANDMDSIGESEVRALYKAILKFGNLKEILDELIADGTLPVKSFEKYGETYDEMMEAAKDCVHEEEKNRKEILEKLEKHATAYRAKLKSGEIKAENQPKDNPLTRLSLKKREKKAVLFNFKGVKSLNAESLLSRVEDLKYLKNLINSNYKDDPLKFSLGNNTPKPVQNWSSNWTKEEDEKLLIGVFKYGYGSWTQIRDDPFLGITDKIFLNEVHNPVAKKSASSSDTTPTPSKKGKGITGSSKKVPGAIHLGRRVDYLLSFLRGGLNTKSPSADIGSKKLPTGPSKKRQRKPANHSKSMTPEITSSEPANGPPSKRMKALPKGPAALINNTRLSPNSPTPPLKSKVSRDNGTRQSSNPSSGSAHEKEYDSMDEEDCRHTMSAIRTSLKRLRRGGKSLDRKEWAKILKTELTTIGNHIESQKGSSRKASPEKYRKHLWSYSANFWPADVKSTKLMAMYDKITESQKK
# N/A = assay: Trypanosoma cruzi proteasome luciferase counter-screen; assay type: functional; conditions: 9.37 µM
SMILES,Percent Effect [1] [%],Percent Effect [2] [%],Percent Effect [3] [%],Percent Effect (Trypanosoma cruzi) [%],Percent Effect [4] [%],Percent Effect [5] [%],Percent Effect (Homo sapiens) [%],Percent Effect [6] [%],Percent Effect [7] [%],Percent Effect [8] [%],Percent Effect (N/A)
Cc1cc(NC(=O)NCC(C)N2CCc3ccccc32)no1 (centres undefined),-4.79,26,2.28,-3.54,1.02,5.96,-2.59,12.8,21.2,-6.91,
Cc1nc(C)c(C(=O)NCCNc2ncccc2C#N)s1,-0.152,31.2,1.1,5.41,-5.94,18.4,7.44,6.86,28.2,-11.7,
Fc1cnc(N2CCOC3(CCN(Cc4ccsc4)CC3)C2)nc1,-0.851,3.9,-6.39,-6.52,6.88,,4.01,11.1,7.69,-4.59,5.37% and 9.17%
CCCOCCCNc1nccc(-c2cn(C)nc2C)n1,-7.46,0,9.13,12.5,-3.85,13.7,36.5,5.85,17.1,-2.61,
Cc1cnn(CC2CCCN2C(=O)c2ccc3nnc(C)n3c2)c1 (centres undefined),-1.55,-5.13,-9.94,1.03,2.87,4.01,8.47,-2.39,-3.61,-5.71,
Cc1[nH]/c(=N\C(=O)c2csc(NCC(C)C)n2)sc1C,-5.08,5.41,2.69,-3.2,-2.45,,20.5,5.85,21.9,0.249,53.4% and 61%
CCOc1cc(CNC(=O)N2CCC(Cc3cnn(C)c3)C2)ccn1 (centres undefined),-2.64,-2.56,1.57,9.11,0.82,2.13,4.43,3.35,6.02,-0.605,
O=C(Cn1cc(-c2ccccc2)ncc1=O)Nc1nnc[nH]1,-1.82,8.11,4.37,2.42,8.74,20.4,-1.74,6.92,19.5,83.7,
Cn1cc(-c2nnn3c2COC(CNCc2nccs2)C3)cn1 (centres undefined),-3.81,11.7,1,4.19,10.5,11.6,6.11,5.79,17.9,8.68,
c1csc(CN2CCOCC3(CCN(C4CCOCC4)C3)C2)n1 (centres undefined),-5.6,6.49,-3.43,-4.77,-5.67,16.9,-1.84,2.63,-2.56,-0.251,
OCC1CCCCN1c1ccc(-c2nc(-c3ccccc3F)no2)cn1 (centres undefined),-2.19,-5.41,7.51,5.14,16.4,,1.31,-0.532,4.88,86.3,
CN(C(=O)Cc1c[nH]c2ccccc12)C1CCN(c2ccccn2)CC1,-4.77,2.67,-1.22,-3.81,1.77,4.16,31.5,3.68,0,-14.4,
c1cnnc(N2CCCC2CNCc2nc(-c3ccsc3)no2)c1 (centres undefined),-4.07,-23.1,-7.35,9.11,-6.15,0.256,-10.2,5.26,6.02,-1.74,
COc1cccc2c1OCC(C(=O)NC1CCN(S(C)(=O)=O)CC1)C2 (centres undefined),-2.9,16.2,3.48,3.59,12.2,18.7,16.9,5.85,17.1,93.6,
CC(Cn1cccn1)NC(=O)NCc1cccnc1OC1CCCC1 (centres undefined),-2.7,8,-3.26,4.42,0.887,8.06,-10.3,0.526,10.3,-8.77,
CNC(=O)C1(c2cnccn2)CCCN1C(=O)c1ccccc1OC (centres undefined),0.772,14.7,-7.91,-1.77,-3.98,9.36,17.4,-2.12,5,-18.1,
COCCc1noc(CN2CCCCC2Cn2cc(C)cn2)n1 (centres undefined),-0.511,-2.56,-0.235,3.85,-1.23,3.84,12.7,-3.35,6.02,-1.31,
CCC1=N[C@@]2(CC[C@@H]3CN(C(=O)NCc4ccccc4)C[C@@H]32)C(=O)N1C,-5.59,-6.49,-0.715,-3.02,-2.02,5.21,6.81,1.58,-10.3,0.585,
Cc1nc(C)n(CC2CCCN2Cc2ccn(-c3ccccc3)n2)n1 (centres undefined),0.0578,-20.8,13.8,0.933,-4.3,4.04,3.86,4.9,16.5,-7.02,
Cc1nn(-c2ccccc2)cc1C(=O)N1CCCC(n2cccn2)C1 (centres undefined),-2.22,13.3,4.19,1,7.09,9.07,-2.62,4.74,12.8,-12.7,
Clc1ccc(OCCCN2CCN(c3cnccn3)CC2)cc1,-2.88,-7.79,9.41,-0.933,-2.66,-2.63,3.86,11.8,23.5,-3.92,
